# In paper PMC4336329 (PLoS ONE, 2015):
# Out of some 310,000 compounds screened, about 14,000 (4.5%) showed an effect of 50% or more. The effect is printed as a negative number. Only a selection was taken, and strong results are over-represented in it overall.
# Molecular target: human ether-à-go-go-related gene (hERG) potassium channel (human, UniProt Q12809)
# Assay: primary screen, population patch clamp on CHO cells stably expressing hERG; higher = less effect of the substance
# 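Note: peak tail current of the secondary pulse compared with the same well before compound.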
# human ether-à-go-go-related gene (hERG) potassium channel, sequence (Q12809 whole entry, looked up): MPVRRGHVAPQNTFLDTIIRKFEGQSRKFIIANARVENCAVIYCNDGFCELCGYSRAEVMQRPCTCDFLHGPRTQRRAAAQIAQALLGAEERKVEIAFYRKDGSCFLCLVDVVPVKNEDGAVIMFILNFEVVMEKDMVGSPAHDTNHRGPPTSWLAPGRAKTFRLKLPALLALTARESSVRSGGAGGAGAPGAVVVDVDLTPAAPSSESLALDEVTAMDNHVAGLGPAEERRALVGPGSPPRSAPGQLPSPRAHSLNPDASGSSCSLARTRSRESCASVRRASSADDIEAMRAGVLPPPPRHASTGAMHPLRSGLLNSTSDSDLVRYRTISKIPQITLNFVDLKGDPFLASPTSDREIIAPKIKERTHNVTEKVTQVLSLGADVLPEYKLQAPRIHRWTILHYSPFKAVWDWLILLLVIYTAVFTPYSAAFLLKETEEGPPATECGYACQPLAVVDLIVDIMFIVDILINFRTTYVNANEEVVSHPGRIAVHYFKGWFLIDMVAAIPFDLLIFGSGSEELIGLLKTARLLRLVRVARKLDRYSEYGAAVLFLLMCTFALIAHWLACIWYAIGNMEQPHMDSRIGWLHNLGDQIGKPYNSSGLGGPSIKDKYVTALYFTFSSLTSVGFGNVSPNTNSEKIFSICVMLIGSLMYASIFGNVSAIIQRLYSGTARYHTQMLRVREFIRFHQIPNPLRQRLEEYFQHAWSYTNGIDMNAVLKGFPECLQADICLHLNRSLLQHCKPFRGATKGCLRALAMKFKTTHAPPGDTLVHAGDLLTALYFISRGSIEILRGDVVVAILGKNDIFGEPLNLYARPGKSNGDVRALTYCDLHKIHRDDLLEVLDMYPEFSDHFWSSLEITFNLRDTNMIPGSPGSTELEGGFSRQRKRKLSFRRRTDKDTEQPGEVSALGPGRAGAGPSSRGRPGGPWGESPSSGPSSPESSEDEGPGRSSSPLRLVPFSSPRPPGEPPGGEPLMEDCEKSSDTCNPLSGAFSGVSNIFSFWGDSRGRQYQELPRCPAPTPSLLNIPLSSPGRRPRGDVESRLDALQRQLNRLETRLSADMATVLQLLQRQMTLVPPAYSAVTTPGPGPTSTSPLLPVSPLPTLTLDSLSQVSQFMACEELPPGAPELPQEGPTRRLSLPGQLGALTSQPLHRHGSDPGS
row,Compound,"hERG current change (%, negative = inhibition) at 10uM"
1,COc1ccc(N2CCN(S(=O)(=O)CCNC(=O)c3ccc(Br)o3)CC2)cc1,10.6%
2,O=c1ccc(-c2ccccc2)nn1Cc1ccc(Cl)cc1,2.52%
3,Cc1cc(C)cc(NC(=O)CSc2nnc(-c3ccncc3)o2)c1,-22.8%
4,CCN(CC)S(=O)(=O)c1ccc2c3c(cccc13)C(=O)S2,-18.4%
5,C[C@H](NC(=O)c1cc2cc(Cl)ccc2n1C)C(=O)N1CCC[C@H]1C(=O)O,13.7%
6,CCc1cccc2c(C(=O)CCl)c[nH]c12,-14.3%
7,O=C1CCC(c2ccccc2)=NN1,9.05%
8,CCOc1ccc(NC(=O)C2CCN(C(=O)C3CC(=O)N(c4ccc(C)cc4)C3)CC2)cc1 (stereo not shown),-22.1%
9,O=C(NCc1cccc(Cl)c1)C1=CC=CN2CCS(=O)(=O)N=C12,-5.54%
10,CC1(C)Cc2c(cnn2-c2ccc(F)cc2)C(NC(=O)C2CCC2)C1 (stereo not shown),-79.2%
11,CN1CCN(c2ccc(NC(=O)c3ccc(-c4ccc(Br)cc4)o3)cc2)CC1,0.645%
12,Cc1oc(-c2cc(F)ccc2F)nc1CN1CCCN(C(=O)c2ccco2)CC1,-36.6%
13,N#CCCN1CCN(C(=S)c2ccc(-c3cc(Cl)ccc3Cl)o2)CC1,-12.3%
14,Cc1ccc(SCC(=O)Nc2ccc(N3CCOCC3)cc2)c(C)c1,10.5%
15,CCn1c(-c2cccs2)nc2ccccc21,-11.4%
16,CCCCOc1ccc(CN2CCC(O)CC2)cc1,3.42%
17,COc1cc2[nH]c(=O)n(CCC(=O)NCCCN3CCN(c4ccccc4F)CC3)c(=O)c2cc1OC,-35.4%
18,Cc1cc(C)c(C#N)c(N2CCSCC2)n1,4.36%
19,COc1ccc(CCNC2CC(=O)N(CCc3ccccc3)C2=O)cc1OC (stereo not shown),0.286%
20,Cc1ccccc1-c1nc(CN2CCC(C(=O)NC3CCCCC3)CC2)c(C)o1,-67.7%
21,CCCCN(CC)CCCNC(=O)c1cn(-c2ccc(OC)cc2)c(=O)c2ccccc12,-56.5%
22,COc1ccccc1NC(=S)NC(=O)C(C)C,-21.8%

row,Compound,"hERG current change (%, negative = inhibition) at 10uM"
1,O=C(Cc1ccccc1)Nc1cccc(N2C(=O)C=CC2=O)c1,-4.45%
2,Cc1ccc(CC(CC(=O)Nc2cccc(C(F)(F)F)c2)C(=O)O)cc1 (stereo not shown),18%
3,N#Cc1c(-c2ccccc2)nc(-c2ccccc2)[nH]c1=O,13.4%
4,COc1ccccc1C1CC(c2ccc(Cl)cc2Cl)Nc2nc(N)nn21 (stereo not shown),-44.7%
5,CCn1cc(C(=O)Nc2ccc(F)c(F)c2)cn1,7.43%
6,CCOC(=O)CN1C(=O)C(O)(CC(=O)c2cccc(OC)c2)c2ccccc21 (stereo not shown),5.13%
7,O=c1c2oc3ccccc3c2[nH]c(=S)n1-c1ccc(F)cc1,25.3%
8,O=C(CN1CCN(C(=O)c2ccco2)CC1)Nc1ccc(F)cc1F,-49.6%
9,O=C(NCc1ccccn1)Nc1ccc(Cl)cc1,13.9%
10,Nc1nc(CN2CCN(c3ccccc3F)CC2)nc(N2CCCc3ccccc32)n1,-11.7%
11,CC(NC(=O)Nc1cccc(Cl)c1)C(c1cccs1)N1CCCC1 (stereo not shown),-22.8%
12,O=C(c1cc([N+](=O)[O-])cc([N+](=O)[O-])c1)N1CCN(C(=O)c2ccco2)CC1,-65.3%
13,C=CCN1C(=O)/C(=C2/Sc3ccccc3N2C)SC1=Nc1c(C)n[nH]c1C,-3.99%
14,O=C(NCCc1ccc(F)cc1)C(=O)NCC1CCCN1S(=O)(=O)c1cccs1 (stereo not shown),-57.6%
15,O=C(Nc1ccc(F)cc1F)C1CCN(S(=O)(=O)c2cccnc2)CC1,-1.85%
16,O=C(NCc1cccs1)c1cc(S(=O)(=O)N2CCCCC2)ccc1Cl,5.07%
17,O=C(N/C(=C/c1ccccc1Cl)C(=O)N1CCCC1)c1ccccc1,-5.15%
18,Brc1cccc(-c2nnc(SCc3ccon3)n2-c2ccccc2)c1,-48.9%
19,O=C(c1cccnc1)N1CCN(S(=O)(=O)c2ccc(S(=O)(=O)N3CCCC3)cc2)CC1,9.65%
20,COc1ccc(CCNC(=O)c2ccccc2OCc2c(C)noc2C)cc1,-26.4%
21,O=C(Nc1cccc2c1CCCC2)C1CCCN(S(=O)(=O)c2cccc3nonc23)C1 (stereo not shown),-1.23%
22,CC(=O)N1CCN(S(=O)(=O)c2cccc(C(=O)NCCC3=CCCCC3)c2)CC1,-8.54%

row,Compound,"hERG current change (%, negative = inhibition) at 10uM"
1,CCCc1cc(=O)oc2c(C)c(OCC(=O)Nc3cccnc3)ccc12,-63.6%
2,N=C1/C(=C/c2coc3ccccc3c2=O)C(=O)N=C2SC(c3ccco3)=NN12,12.8%
3,Nn1c(SCc2c(F)cccc2F)nnc1-c1ccccn1,2.69%
4,CCOC(=O)c1[nH]ncc1[C@@H]1C[C@H]2CN(Cc3cccc(Cl)c3)C(=O)[C@]23CCCN13,-27.4%
5,COc1cc2c(cc1OC)CN(CCOc1ccc(Br)cc1)CC2,-68.8%
6,COCCCNC(=O)c1ccccc1NS(C)(=O)=O,4.15%
7,CC(=O)Nc1ccc(C2=NN(c3ccccc3)C(c3cccs3)C2)cc1 (stereo not shown),7.7%
8,CC1Cc2ccccc2N1C(=O)Cn1cnc2ccccc2c1=O (stereo not shown),21.8%
9,N#CC1=C(N)OC2=C(C(=O)CC(c3ccco3)C2)C1c1ccc(OCc2c(F)cccc2Cl)cc1 (stereo not shown),-1.84%
10,c1ccc(-c2[nH]ncc2-c2nc3ccccc3[nH]2)cc1,-11%
11,CCN(CC)c1nc2ccccc2c(N)c1-c1ccccc1.O=C(O)C(=O)O,-77%
12,CCC(C)NC(=O)Cn1cc2c(n1)CCC(C)C2 (stereo not shown),13.8%
13,CC(C)N1CCN(Cc2cnc(-c3ccccc3)s2)CC1CCO (stereo not shown),-9.9%
14,CCOC(=O)COn1c(=O)c(-c2ccc(OC)c(OC)c2)[n+]([O-])c2ccccc21,-11.9%
15,CCc1cccc(C)c1NC(=O)C1C2CCC(O2)C1C(=O)O (stereo not shown),18.8%
16,Cc1cc(C(=O)N/N=C/C=C/c2cccc([N+](=O)[O-])c2)n[nH]1,-3.28%
17,COc1cc(-c2nc(CCNC(=O)c3ccco3)cs2)cc(OC)c1OC,-24.7%
18,CCOc1ccc2nc(C)cc(Nc3cccc([N+](=O)[O-])c3)c2c1.Cl,-30.4%
19,Cc1cc(C)cc(NC(=O)NCC2CCN(Cc3cc(C)ccc3C)CC2)c1,-51%
20,COc1ccc(N(Cc2ccccc2)S(=O)(=O)c2cc(C(=O)O)ccc2Cl)cc1,5.3%
21,CSCCC(NC(=O)c1ccc(Cl)cc1Cl)C(=O)NNC(=O)c1csc(N2CCOCC2)n1 (stereo not shown),-56.8%
22,CN(C)c1nc2n(c(=O)n1)CCO2,20.3%

row,Compound,"hERG current change (%, negative = inhibition) at 10uM"
1,Cc1ccc(OCc2ccc(C(=O)Nc3ccc(S(N)(=O)=O)cc3)o2)cc1,12.4%
2,COCCNCCCCSc1ccc(Cl)cc1,-50.8%
3,CN(Cc1nc(-c2cnccn2)no1)Cc1cccc2ccccc12,-2.31%
4,Cc1ccc(Oc2cc(NN3CCCCC3)c([N+](=O)[O-])cc2[N+](=O)[O-])c([N+](=O)[O-])c1,-10.3%
5,O=C(OCC(=O)N1CCN(C(=O)c2ccco2)CC1)c1ccccc1C(=O)c1ccccc1,-34%
6,COCCCNC(=O)CSc1ccc(Cl)cc1,2.32%
7,CCOc1ccccc1C1CC(c2ccccc2)Nc2nc(N)nn21.Cl (stereo not shown),-11.9%
8,CCOC(=O)C1CCCN(c2nc3ccccc3nc2C(C#N)C(=O)OC(C)COC)C1 (stereo not shown),-55.2%
9,Cc1cccc(-n2ncc(C#N)c2-n2cccc2)c1,-5.85%
10,O=C(Nc1ccc(-n2cccn2)cc1)C1CCN(Cc2ccsc2)CC1,-81.1%
11,Cc1cc(C)c(C(=O)COC(=O)c2nn(C)c(=O)c3ccccc23)cc1C,-30.4%
12,COc1cccc(-c2ccc(NC(=O)C3CCCN(CCCn4cccn4)C3)cc2)c1 (stereo not shown),-64.1%
13,O=C(NCC(c1ccco1)N1CCCC1)c1ccc(S(=O)(=O)Nc2ccccc2Cl)cc1 (stereo not shown),-11.6%
14,Cl.c1ccc(CCn2nnnc2C(c2cccs2)N2CCN(Cc3ccc4c(c3)OCO4)CC2)cc1 (stereo not shown),-24.1%
15,CCCn1c(=N)c(C(=O)NCc2ccc3c(c2)OCO3)cc2c(=O)n3cccc(C)c3nc21,-76.5%
16,C[C@H](NC(=O)N1CCn2c1nc1ccccc12)C(=O)NCC1CCCO1 (stereo partly shown),20.8%
17,N=C1c2ccccc2CN1c1ccc(S(=O)(=O)N2CCCCC2)cc1,-62.5%
18,CCOC(=O)N1CCN(c2nc(-c3ccccc3)c3ccccc3n2)CC1,5.1%
19,CC(C(=O)NCc1cccs1)n1cccc1 (stereo not shown),7.58%
20,CN(Cc1cccc(F)c1)C(=O)c1cc(S(=O)(=O)N2CCOCC2)ccc1N1CCCC1,-24.5%
21,CCOC(=O)c1ccccc1NC(=O)COc1cc(=O)n(CC)c2ccccc12,5.47%
22,Cn1c(=O)oc2cc(S(=O)(=O)N3CCC(C(=O)NCc4ccccc4)CC3)ccc21,-6.54%
